The source of these data is PubChem BioAssay (Tox21).

Assay [1] can be described thus: A CellTox Green Cytotoxicity Assay to monitor cytotoxicity in HEK293 cells - 32 hour (AID 1224881). Note: nearly all actives have a fitted effect of over 40% in size. In outline:
(§1)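 Seeding of HEK293 cells together with cytotoxicity dye preceded a 5 h incubation at 37 C/5% CO2. Test compounds in DMSO were then added and fluorescence monitored across 40 h.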

Assay [2] can be described thus: A CellTox Green Cytotoxicity Assay to monitor cytotoxicity in HepG2 cells - 0 hour (AID 1224882). Note: nearly all actives have a fitted effect of over 35% in size. In outline: (§2)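 Nonlytic assay: viable cells exclude the dye, so fluorescence scales with cell death. HepG2 at 600 cells/well, compounds added after 5 h, signal read across 40 h.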
Assay [3] in a line: A CellTox Green Cytotoxicity Assay to monitor cytotoxicity in HepG2 cells - 32 hour (AID 1224883). Note: nearly all actives have a fitted effect of over 50% in size. In outline: as §2
Assay [4] can be described thus: A CellTox Green Cytotoxicity Assay to monitor cytotoxicity in HEK293 cells - 8 hour (AID 1224884). Note: nearly all actives have a fitted effect of over 35% in size. The procedure, abridged: as §1
The nature of assay [5]: qHTS RealTime-Glo MT Cell Viability Assay in HepG2 cells - 16 hour (AID 1224885). Note: nearly all actives have a fitted effect of over 50% in size. The procedure, abridged:
(§3)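 Luminescence read-out: viable HepG2 cells reduce a prosubstrate to a NanoLuc substrate, giving a signal proportional to live cell number. Reads taken at 0, 8, 16, 24, 32 and 40 h of compound exposure at 37 C.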

Assay [6] can be described thus: qHTS RealTime-Glo MT Cell Viability Assay in HEK293 cells - 24 hour (AID 1224886). Note: top concentration of the series differs between compounds; nearly all actives have a fitted effect of over 50% in size. In outline: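 Nonlytic real-time viability readout: viable cells convert prosubstrate to NanoLuc substrate, giving luminescence proportional to live cell number. HEK293, 600 cells/well, compound added after 5 h, continuous culture at 37 C.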
Background: In qHTS, concentration-response curves come from the screen itself.

A short description of assay [7]: qHTS RealTime-Glo MT Cell Viability Assay in HEK293 cells - 8 hour (AID 1224887). Note: top concentration of the series differs between compounds; nearly all actives have a fitted effect of over 50% in size. In outline: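 Tox21 screen in HEK293 using RealTime-Glo MT chemistry, with cells and reagent co-dispensed. Luminescence proportional to viable cell number was captured at intervals during 40 h compound exposure at 37 C.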
A short description of assay [8]: A CellTox Green Cytotoxicity Assay to monitor cytotoxicity in HEK293 cells - 16 hour (AID 1224888). Note: nearly all actives have a fitted effect of over 35% in size. The procedure, abridged:
as §1

Assay [9] is described as follows: qHTS RealTime-Glo MT Cell Viability Assay in HepG2 cells - 0 hour (AID 1224889). Note: nearly all actives have a fitted effect of over 50% in size. Note: potency is the fitted concentration of half-maximal effect. The procedure, abridged:
as §3

Assay [10] can be described thus: A CellTox Green Cytotoxicity Assay to monitor cytotoxicity in HepG2 cells - 8 hour (AID 1224890). Note: nearly all actives have a fitted effect of over 45% in size. The procedure, abridged: as §2
Assay [11] can be described thus: qHTS assay to identify small molecule antagonists of the estrogen receptor alpha (ER-alpha) signaling pathway using the BG1 cell line in the presence of 0.1 nM 17-beta-estradiol - cell viability counter screen (AID 1259241). Note: nearly all actives have a fitted effect of over 40% in size. In outline:
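Cells were plated and left 24 hr, compounds in DMSO were pinned in, 17beta-estradiol was added to 0.1 nM final, and after 22 hr CellTiter-Fluor reagent was added for 30 min before fluorescence was read.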

A short description of assay [12]: qHTS assay to identify small molecule antagonists of the androgen receptor (AR) signaling pathway using the MDA cell line in the presence of 0.5 nM R1881 - cell viability counter screen (AID 1259242). Note: nearly all actives have a fitted effect of over 45% in size. The procedure, abridged:
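R1881 at 0.5 nM final stimulated MDA-kb2 cells during 16 hr compound treatment at 37C. Cytotoxicity read: CellTiter-Fluor fluorescence after 30 min.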

A short description of assay [13]: qHTS assay to identify small molecule HDAC inhibitors - cell viability counter screen (AID 1259365). The procedure, abridged:
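Counter screen in wild-type HCT-116 cells: compounds dissolved in DMSO are pin-transferred onto overnight-plated cells and left 2hr at 37C. ATP-based CellTiter-Glo luminescence then measures viable cells.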

Assay [14] in a line: qHTS assay to identify small molecule agonists of the sonic hedgehog signaling (Shh) pathway - cell viability counter screen (AID 1259366). Note: nearly all actives have a fitted effect of over 50% in size. In outline: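 Cells are plated at 2,000 per well and left 4hr at 37C, 5% CO2 before compound addition. After 23hr of treatment, CellTiter-Fluor reagent is added for 1hr at 37C and fluorescence is measured.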
The nature of assay [15]: qHTS assay to identify small molecule antagonists of the sonic hedgehog signaling (Shh) pathway - cell viability counter screen (AID 1259367). Note: nearly all actives have a fitted effect of over 55% in size. In outline:
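NIH/3T3-derived Gli1-Luc reporter cells, 2,000/well, plated 4 hr before compound addition, then stimulated with conditioned medium for 24 hr at 37C. Viability measured in the same wells by CellTiter-Fluor fluorescence, reagent added at 23 hr for 1 hr.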

Assay [16] in a line: qHTS assay to identify small molecule agonists of the sonic hedgehog signaling (Shh) pathway (AID 1259368; calls by dose curve;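 note: NIH/3T3-derived 3T3Gli1-Luc cells carrying a stable Gli1-driven firefly luciferase reporter; series mostly up to about 92 µM; nearly all actives have a fitted effect of over 15% in size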). In outline: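 Mouse fibroblast (NIH/3T3) reporter cells with stably integrated Gli1-Luc were treated 24 hr with compound; firefly luciferase luminescence served as the read-out.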
In assay [17] the target is Estrogen receptor (Homo sapiens) (UniProt P03372). Briefly: qHTS assay to identify small molecule antagonists of the estrogen receptor alpha (ER-alpha) signaling pathway using the BG1 cell line in the presence of 0.1 nM 17-beta-estradiol (AID 1259244). Note: nearly all actives have a fitted effect of over 50% in size. The procedure, abridged:
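VM7Luc4E2; 4xERE-luciferase; 0.1 nM E2 final; 22 h co-incubation, 37C; ONE-Glo luminescence after 30 min at room temperature.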

Assay [18] in a line: qHTS assay to identify small molecule phospholipidosis (PLD) inducers (AID 1259344; active = well fitted curve in the direction sought with a large enough effect; an effect the other way counts as inactive or inconclusive). The procedure, abridged:
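HepG2 cells, 900/well, treated with compound plus LipidTOX Red for 24 h at 37 C; amiodarone positive and DMSO negative controls. Fixed with paraformaldehyde/Hoechst, then high-content imaging scored LipidTOX pit count and integrated intensity per well and per cell.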

Assay [19] in a line: qHTS assay to identify small molecule HDAC inhibitors (AID 1259364).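 Note: wild-type HCT-116 cells with endogenous class I/II HDAC activity; top concentration of the series differs between compounds; nearly all actives have a fitted effect of over 45% in size.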 The procedure, abridged: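 Relative class I and II HDAC activity is taken from the luminogenic signal in HCT-116 cells, with compound exposure 2 hr and reagent development 30 min at room temperature.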
For assay [20], the target named is Androgen receptor (Homo sapiens) (UniProt P10275). Nature of the assay: qHTS assay to identify small molecule antagonists of the androgen receptor (AR) signaling pathway using the MDA cell line in the presence of 0.5 nM R1881 (AID 1259243). Note: nearly all actives have a fitted effect of over 50% in size. In outline: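 We exposed MDA-kb2 cells to compounds under 0.5 nM R1881 stimulation for 16 hr at 37C and quantified MMTV-driven luciferase by luminescence.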

Each structure is given as a SMILES string. Records with an inconclusive call do not appear. Some compounds were tested as several samples or in several runs, with calls that do not always agree. Active and inactive are the calls of the source. Unless noted, calls come from the whole dose curve; as a rule, active = well fitted curve in the direction sought with a large enough effect in the repeat runs; inconclusive = weak or mixed curves; inactive = no such curve, though single readings can be large; an effect the other way counts as inactive or inconclusive.

Estrogen receptor (Homo sapiens), sequence (P03372 whole entry, looked up): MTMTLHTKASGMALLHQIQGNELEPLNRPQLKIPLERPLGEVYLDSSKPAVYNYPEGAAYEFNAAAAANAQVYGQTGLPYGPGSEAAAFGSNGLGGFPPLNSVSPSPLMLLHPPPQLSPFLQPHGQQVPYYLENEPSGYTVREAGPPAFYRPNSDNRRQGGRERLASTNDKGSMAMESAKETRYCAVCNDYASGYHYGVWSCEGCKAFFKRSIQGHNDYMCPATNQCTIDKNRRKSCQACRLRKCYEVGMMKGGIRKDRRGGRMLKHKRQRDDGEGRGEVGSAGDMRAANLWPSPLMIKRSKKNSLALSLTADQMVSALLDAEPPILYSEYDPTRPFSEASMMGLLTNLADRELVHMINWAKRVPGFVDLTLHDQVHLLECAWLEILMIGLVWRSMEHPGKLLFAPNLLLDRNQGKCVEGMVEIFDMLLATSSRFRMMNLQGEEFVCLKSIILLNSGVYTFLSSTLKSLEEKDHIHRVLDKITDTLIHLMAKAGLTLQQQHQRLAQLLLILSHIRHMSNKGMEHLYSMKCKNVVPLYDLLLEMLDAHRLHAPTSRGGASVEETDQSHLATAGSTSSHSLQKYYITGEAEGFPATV
Androgen receptor (Homo sapiens), sequence (P10275 whole entry, looked up): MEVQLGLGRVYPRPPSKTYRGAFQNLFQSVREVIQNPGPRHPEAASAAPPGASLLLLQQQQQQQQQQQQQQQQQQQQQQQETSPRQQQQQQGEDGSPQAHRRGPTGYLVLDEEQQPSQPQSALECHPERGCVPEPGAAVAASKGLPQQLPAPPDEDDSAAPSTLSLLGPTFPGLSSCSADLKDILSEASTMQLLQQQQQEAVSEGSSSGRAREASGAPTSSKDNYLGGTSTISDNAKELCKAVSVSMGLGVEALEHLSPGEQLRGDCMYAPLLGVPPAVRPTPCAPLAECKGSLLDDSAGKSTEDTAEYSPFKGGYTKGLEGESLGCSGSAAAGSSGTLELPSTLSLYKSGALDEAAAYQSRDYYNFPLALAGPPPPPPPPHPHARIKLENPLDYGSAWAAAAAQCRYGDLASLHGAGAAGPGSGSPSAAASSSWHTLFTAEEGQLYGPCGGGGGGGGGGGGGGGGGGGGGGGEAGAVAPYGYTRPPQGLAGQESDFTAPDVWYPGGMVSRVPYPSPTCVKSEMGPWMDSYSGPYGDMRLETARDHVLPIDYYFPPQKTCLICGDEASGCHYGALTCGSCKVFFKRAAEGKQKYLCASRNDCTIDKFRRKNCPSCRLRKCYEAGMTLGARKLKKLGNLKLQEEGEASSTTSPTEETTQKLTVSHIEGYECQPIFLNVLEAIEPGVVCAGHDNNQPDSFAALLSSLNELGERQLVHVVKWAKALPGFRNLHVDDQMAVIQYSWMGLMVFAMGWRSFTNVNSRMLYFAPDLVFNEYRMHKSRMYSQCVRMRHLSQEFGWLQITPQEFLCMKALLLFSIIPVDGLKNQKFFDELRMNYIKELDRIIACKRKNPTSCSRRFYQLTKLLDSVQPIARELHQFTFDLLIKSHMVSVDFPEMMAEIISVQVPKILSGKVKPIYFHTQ

In the case of `CC(O)CC(C)(C)O` (stereo unspecified), the Potency entry in assay [1], in assay [3], in assay [5], in assay [6], in assay [7] and in assay [8] was “inactive” each time. Further, the Potency result in [9], in [11], in assay [12], in assay [14] and in assay [15] was “inactive” in each case. The call in assay [2], in assay [4], in assay [10], in assay [13] and in assay [16] was inactive.
On to `COC(=O)CCCC(=O)OC`, for which the Potency entry in assay [1], in [3], in [5], in [6], in assay [7] and in assay [9] was “inactive” each time. In addition, the Potency entry in [11], in assay [12], in assay [14] and in assay [15] was “inactive” each time. In addition, the outcome in assay [2], in assay [4], in [10], in assay [13] and in assay [16] was inactive.
For `O=c1[nH]cnc2[nH]ncc12`, the Potency result in assay [1], in [3], in [5], in [6], in assay [7] and in assay [8] was “inactive” throughout. Further, the Potency entry in [9], in assay [11], in [12], in assay [17], in assay [14] and in assay [15] was “inactive” in each case. Further, the call in assay [2], in assay [4], in assay [10], in assay [18], in [13] and in assay [16] was inactive.
For the compound `Cc1ccc(C(C)C)c(O)c1`, the Potency result in assay [1], in [3], in [5], in [7], in [8] and in assay [9] was “inactive” throughout. Also, the Potency result in assay [11], in assay [12], in [17], in [19] and in assay [15] was “inactive” throughout. Besides, the result in [2], in assay [4], in assay [10], in assay [18], in assay [13] and in assay [16] was inactive.
As for `CC(C)CC(C)O` (stereo unspecified), the Potency result in assay [1], in assay [3], in assay [5], in assay [7], in assay [8] and in assay [9] was “inactive” in each case. The Potency entry in assay [11], in assay [12], in assay [17], in [14] and in [15] was “inactive” throughout. For the same compound, the result in assay [2], in assay [4], in assay [10], in assay [13] and in [16] was inactive.
As to `CCCCCCCC=O`, the Potency entry in [1], in assay [3], in assay [5], in assay [6], in assay [7] and in assay [8] was “inactive” each time. For the same compound, the Potency result in [9], in [11], in assay [12], in assay [17], in assay [14] and in [15] was “inactive” throughout. Moreover, the result in [2], in assay [4], in assay [10], in assay [13] and in [16] was inactive.
As to `CC(CCO)CC(C)(C)C` (stereo unspecified), the Potency result in assay [1], in assay [3], in [5], in assay [6], in assay [7] and in [8] was “inactive” throughout. For the same compound, the Potency entry in assay [9], in [11], in assay [12], in assay [20], in [17] and in assay [19] was “inactive” in each case. Further, the Potency entry in [14] and in assay [15] was “inactive” each time. In addition, the compound was called inactive in [2], in assay [4], in assay [10], in assay [13] and in assay [16].
As for `CCCCOC(=O)c1ccc(N)cc1`, the Potency result in [1], in assay [3], in assay [5], in assay [6], in [7] and in [8] was “inactive” throughout. The Potency entry in assay [11], in [12], in assay [17], in assay [19] and in assay [15] was “inactive” each time. The call in assay [2], in assay [4], in assay [10], in assay [18], in assay [13] and in [16] was inactive. For the same compound, in [9], the Potency was 24.2 µM (active) and inactive.
